# “And” between values parts separate entries of the source, which are not always exact repeats. Equal entries are not always repeated. Screen size: about 430,000 compounds; about 2,600 (0.6%) were called active. Cut-off read from the data, not from the text of the source: active = inhibition mostly above about 37% (no sharp cut-off); inactive = mostly below about 20%. What follows is part of a selection rich in actives, with near analogues and random picks from the rest.
# Tested on: PriA–SSB C-terminal tail interaction (Klebsiella pneumoniae)
# Assay: blocks PriA binding to SSB C-terminal tail, primary screen, biochemical, AlphaScreen (AID 1272365);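 note: plate controls were negative control peptide for no effect and reference peptide for full effect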
# Details: AlphaScreen SSBct-PriA binding, biotinylated peptide; at 33 µM, active compounds read high
row,Structure (SMILES),inhibition
1,c1ccc(-c2ccc(N3CCNCC3)nn2)nc1,100% (active)
2,COc1ccc(CCC(=O)NCCCn2nc(-c3ccccc3)ccc2=O)cc1,2% (inactive)
3,CCc1ccc(S(=O)(=O)N2CCOC(c3ccccc3)C2)s1 (stereo unspecified),-11% (inactive)
4,C=CCNC(=S)NN=C(C)c1cc(OC)c(OC)c(OC)c1,-5.43% (inactive)
5,O=C(Oc1ccc(C(=S)N2CCOCC2)cc1)c1ccc(F)cc1,-4.78% (inactive)
6,O[C@H](COc1cccc(Oc2ccccc2)c1)CN1CCN(c2ccccc2)CC1,31% (active)
7,Cn1c(Nc2ccccc2)cc(=O)n(C)c1=O,43.6% (active)
8,CN(C)CCN(C(=O)c1cc2cc([N+](=O)[O-])ccc2s1)c1nc2cc3c(cc2s1)OCO3,28% (inactive)
9,CCc1ccccc1NC(=O)NCCOc1ccc2nnc(-c3cccc(F)c3)n2n1,-4% (inactive)
10,O=C(O)c1cc(Br)cs1,-5% (inactive)
11,CCOC(=O)c1ccccc1NC(=O)Cn1cnc2c(cnn2-c2ccc(C)cc2C)c1=O,20% (inactive)
12,Cc1ccc(Cn2cc(C(=O)NN)c(=O)c3ccc(F)cc32)cc1,-0.06% (inactive)
13,COc1cccc2cc(C(=O)C3=C(O)C(=O)N(CCN(C)C)[C@@H]3c3ccccc3F)oc12,-20% (inactive)
14,Cc1ccc(Nc2ccc(NCCN)nn2)nc1,89% (active)
15,O=C(Nc1nnc(C2CCCO2)o1)c1sc2ccccc2c1Cl (stereo unspecified),34% (inactive)
16,O=C(c1ccc(F)cc1)c1cn(Cc2ccc(F)cc2)c2cc3c(cc2c1=O)OCCO3,115% (active)
17,Cc1cc(NC(=O)c2ccccc2Cl)n(-c2nc3c(cnn3-c3cccc(C)c3C)c(=O)[nH]2)n1,53% (active)
18,O=C(CSc1ncc(-c2ccccc2)n1-c1ccc(F)cc1)N1CCCC1,43% (active)
19,CCN(CC)CCC(c1ccc2c(c1)OCO2)c1c(OC)cc(OC)c2c(-c3ccccc3)cc(=O)oc12 (stereo unspecified),24.5% (inactive)
20,O=S(=O)(/C=C/c1ccccc1)N1CCCSCC1CN1CCOCC1 (stereo unspecified),-4% (inactive)
21,COc1ccc(OC)c2sc(N(CCCN3CCOCC3)C(=O)c3cc(C)no3)nc12,3% (inactive)

row,Structure (SMILES),inhibition
1,CC(=O)Nc1cccc(C(C)=NNc2ccc(S(=O)(=O)Nc3ccccc3C(=O)O)cc2[N+](=O)[O-])c1,12% (inactive)
2,O=C(C[C@@H]1C/C=C/CC[C@H](Cc2ccc(F)cc2)C(=O)OC[C@@H](Cc2ccccc2)NC1=O)NCCO,-9.28% (inactive)
3,CC(=O)Nc1ccc(N2C(=O)c3cccc4cccc(c34)C2=O)cc1,5% (inactive)
4,Cc1csc(OCC(=O)Nc2ccc(C)c(C)c2)n1,-9.32% (inactive)
5,Cn1nc(CNS(=O)(=O)C2CC2)cc1-c1ccco1,-8% (inactive)
6,O=C(c1cc(-c2ccco2)nc2ccccc12)N(Cc1nnc(-c2ccc(Cl)cc2)o1)C1CC1,38.9% (active)
7,Cn1cc(C(=O)NCC2(c3ccsc3)CCCC2)nn1,-24% (inactive)
8,COc1ccc(CCS(=O)(=O)NCC(=O)N2CCOC(c3ccccc3)C2)cc1 (stereo unspecified),2% (inactive)
9,O=C(CN1C(=O)C2C3C=CC(C3)C2C1=O)Nc1nc(-c2ccccn2)cs1 (stereo unspecified),84.8% (active)
10,CCOC(=O)N1CCN(C(=O)Cn2nc(C(F)(F)F)n(C)c2=O)CC1,2% (inactive)
11,O=C(Nc1nnc(C2CCCO2)o1)c1cc2ccccc2oc1=O (stereo unspecified),4% (inactive)
12,CC(C)Sc1nc(N2CCCC2)c2cnn(CCNC(=O)c3cccs3)c2n1,-8% (inactive)
13,COc1ccc(-c2nnc(SC(=O)N3c4ccccc4Sc4ccccc43)o2)cc1,42.2% (active)
14,COc1cccc(C(=O)N2CC(c3nc(-c4ccccn4)no3)C2)c1,-10% (inactive)
15,Cc1c(CCOC(=O)CC23CC4CC(CC(C)(C4)C2)C3)sc[n+]1Cc1ccc([N+](=O)[O-])cc1,6.21% (inactive)
16,C(#Cc1ccc2noc(-c3ccccc3)c2c1)c1ccccc1,-6% (inactive)
17,N#CCSc1ncc(-c2ccc(Br)cc2)n1-c1ccc(F)cc1,7% (inactive)
18,COCCNC(=O)NC[C@H]1CCCN1c1ccccc1,6% (inactive)
19,COc1ccc2cc(C(=O)N(CCc3cccs3)C3CC3)[nH]c2c1,-1% (inactive)
20,COc1ccc(-c2nc3n(c2Br)CCC3)cc1,18.6% (inactive)
21,COc1cc([N+](=O)[O-])cc(C=NNC(=O)c2ccc(C)nc2)c1O,79.7% (inactive)

row,Structure (SMILES),inhibition
1,Cc1cccc(OCCNC(=S)NC(=O)c2cccnc2)c1,1.76% (inactive)
2,O=C1CCCC(=O)N1CCS(=O)(=O)N1CCC(c2nnc(-c3ccco3)s2)CC1,-4% (inactive)
3,O=C(NNC(=S)Nc1ccccc1)c1cccc(S(=O)(=O)N2CCOCC2)c1,-5.79% (inactive)
4,Cc1ccc(NS(=O)(=O)c2ccc(F)cc2)nc1,-0.76% (inactive)
5,Cc1cc(NC(=O)CSc2nnc(C)c3cnn(-c4ccc(F)cc4)c23)no1,-7% (inactive) and -11% (inactive)
6,C[C@H](O)CN1CCN(C(=O)c2nc3ccccc3s2)CC1,-1% (inactive)
7,O=c1c2cc(-c3cccs3)nn2cnn1Cc1nc(-c2ccc(OCc3ccccc3)cc2)no1,-16% (inactive)
8,Cn1nc2cc(Br)ccc2c1C(=O)N1CCc2ncncc2C1,1% (inactive)
9,CCCN1C(=O)C(C)(C)COc2ccc(N)cc21,32% (inactive)
10,O=[N+]([O-])c1ccccc1Nc1ccc(O)cc1,46.7% (active)
11,Cc1cc(-c2nnc(NC(=O)C(c3ccccc3)c3ccccc3)o2)n(C)n1,61% (active)
12,O=C(C1CC(=O)N(c2ccc(F)cc2)C1)N1CCN(c2ccccc2)CC1 (stereo unspecified),-4.67% (inactive)
13,CCOc1ccccc1C(=O)N1CCC(Oc2cccc(C)n2)CC1,-8% (inactive)
14,CCOC(=O)c1ccc(NNC(C)=O)c([N+](=O)[O-])c1,3.85% (inactive)
15,COc1cccc(CCNC(=O)C2CS(=O)(=O)CN2C(=O)c2ccccc2)c1 (stereo unspecified),-9% (inactive)
16,CCOC(=O)N1CCC(NC(=O)Cc2csc(Nc3ccc(F)cc3)n2)CC1,2% (inactive)
17,OC(COc1ccc2c(c1)CCC2)CN1CCN(c2cccc(Cl)c2)CC1 (stereo unspecified),-11% (inactive)
18,O=C(Nc1nc2c(s1)C(=O)NCCC2)c1ccc2noc(-c3ccccc3)c2c1,-3% (inactive)
19,COc1ccc(OC)c(NC(=O)CSc2nccn2-c2cccc(C(F)(F)F)c2)c1,10% (inactive)

# Reference: PubChem BioAssay AID1272365 (Small Molecule Screening Facility, UW Madison, 2018)
